From PubChem BioAssay (EPA / NIEHS) come the findings set out here.

Several values for one entry are separate records, joined by “and”; a condition that tells them apart may be missing. Equal values may be shown once. Results filed as inconclusive are left out. A structure can be active in one record and inactive in another. Activity calls are given as the source filed them. How the source made its calls: active means hit-call score of the fitted dose curve at least 0.9, where 1 is the maximum; inconclusive means response in the unintended direction; inactive means score below 0.9.

For experiment [1], the target named is rat Mineralocorticoid Receptor (MR), Nr3c2 (gene 25672) (UniProt P22199). The experiment can be described thus: NVS_NR_rMR: NovaScreen (NVS) Nuclear Receptor Binding Assay for rat Mineralocorticoid Receptor (MR) (AID 2283355). In a few lines: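 Adrenalectomized rat brain supernatant was dosed with test chemical, then radioligand binding was measured by scintillation counting at 24 h. Initial testing ran in duplicate at 25 uM, followed by concentration series for actives.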
rat Mineralocorticoid Receptor (MR), Nr3c2 (gene 25672), sequence (P22199 whole entry, looked up): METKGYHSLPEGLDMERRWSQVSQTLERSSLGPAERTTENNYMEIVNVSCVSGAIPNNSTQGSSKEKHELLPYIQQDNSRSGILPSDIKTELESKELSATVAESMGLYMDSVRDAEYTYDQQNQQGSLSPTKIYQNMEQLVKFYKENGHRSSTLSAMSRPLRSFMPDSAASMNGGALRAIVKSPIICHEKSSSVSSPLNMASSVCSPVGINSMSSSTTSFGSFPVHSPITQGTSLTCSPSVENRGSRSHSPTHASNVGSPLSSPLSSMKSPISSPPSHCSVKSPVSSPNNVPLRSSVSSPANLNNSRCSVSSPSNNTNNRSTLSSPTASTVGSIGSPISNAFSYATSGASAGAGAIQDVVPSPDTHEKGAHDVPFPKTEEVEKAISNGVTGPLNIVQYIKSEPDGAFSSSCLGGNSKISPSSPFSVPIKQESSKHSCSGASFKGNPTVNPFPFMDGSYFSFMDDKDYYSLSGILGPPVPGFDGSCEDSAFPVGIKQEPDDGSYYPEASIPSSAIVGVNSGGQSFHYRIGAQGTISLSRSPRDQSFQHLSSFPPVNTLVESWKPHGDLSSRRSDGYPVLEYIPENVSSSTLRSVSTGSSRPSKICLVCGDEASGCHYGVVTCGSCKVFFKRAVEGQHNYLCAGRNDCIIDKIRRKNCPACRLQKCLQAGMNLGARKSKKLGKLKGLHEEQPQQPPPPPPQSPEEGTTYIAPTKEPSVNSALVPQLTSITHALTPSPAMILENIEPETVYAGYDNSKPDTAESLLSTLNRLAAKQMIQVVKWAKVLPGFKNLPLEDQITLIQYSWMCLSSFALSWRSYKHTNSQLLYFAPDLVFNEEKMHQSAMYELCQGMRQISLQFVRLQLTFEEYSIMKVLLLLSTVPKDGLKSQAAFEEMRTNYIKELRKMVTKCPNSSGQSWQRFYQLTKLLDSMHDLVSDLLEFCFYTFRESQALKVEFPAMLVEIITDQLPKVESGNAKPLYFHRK

In experiment [2] the target is Estrogen receptor beta (Homo sapiens) (UniProt Q92731). Description: OT_ER_ERbERb_0480: Odyssey Thera (OT) 8-hour HEK293T Protein-Complementation Assay for Estrogen Receptor-beta/-beta Homodimer (AID 2283357).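 Further: active means signal gain over DMSO baseline.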 In a few lines:
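Cells (HEK293T, stable ER-beta LBD PCA pair) are treated 8 hours, fixed and Draq5-stained; signal is fluorescence intensity increase relative to vehicle, fitted in the gain direction.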

Experiment [3] addresses Retinoic acid receptor alpha (Homo sapiens) (UniProt P10276). Description: NVS_NR_hRAR_Antagonist: NovaScreen (NVS) Nuclear Receptor Binding Assay for human Retinoic Acid Alpha Receptor Antagonism (RAR) (AID 2283358). In a few lines:
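TR-FRET, cell-free, antagonist format; 2 h incubation after dosing; DMSO = baseline; signal loss fitted; 25 uM duplicate primary, then conc. series.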

Experiment [4] addresses human Peroxisome Proliferator-activated Receptor alpha (PPARa), PPARA (gene 5465) (UniProt Q07869). Description: NVS_NR_hPPARa: NovaScreen (NVS) Nuclear Receptor Binding Assay for human Peroxisome Proliferator-activated Receptor alpha (PPARa) (AID 2283359).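 Further: activity means loss of TR-FRET signal versus DMSO baseline.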 In a few lines: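 Chemicals were first screened in duplicate at 25 uM, and active ones were retested across concentration series. Binding was monitored by TR-FRET one hour after dosing, with decreased signal against DMSO counted as activity.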

The target of another experiment is PGR (gene 5241) (UniProt P06401). Description: NVS_NR_hPR: NovaScreen (NVS) Nuclear Receptor Binding Assay for human Progestron Receptor (PR) (AID 2283360).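 Further: active means loss of bound radioligand signal versus DMSO baseline.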 Put shortly: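 T47D lysate; tritiated or iodinated radioligand; scintillation count at 18 h. DMSO = negative control/baseline. Primary: 25 uM, duplicate. Secondary: concentration series for actives.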
PGR (gene 5241), sequence (P06401 whole entry, looked up): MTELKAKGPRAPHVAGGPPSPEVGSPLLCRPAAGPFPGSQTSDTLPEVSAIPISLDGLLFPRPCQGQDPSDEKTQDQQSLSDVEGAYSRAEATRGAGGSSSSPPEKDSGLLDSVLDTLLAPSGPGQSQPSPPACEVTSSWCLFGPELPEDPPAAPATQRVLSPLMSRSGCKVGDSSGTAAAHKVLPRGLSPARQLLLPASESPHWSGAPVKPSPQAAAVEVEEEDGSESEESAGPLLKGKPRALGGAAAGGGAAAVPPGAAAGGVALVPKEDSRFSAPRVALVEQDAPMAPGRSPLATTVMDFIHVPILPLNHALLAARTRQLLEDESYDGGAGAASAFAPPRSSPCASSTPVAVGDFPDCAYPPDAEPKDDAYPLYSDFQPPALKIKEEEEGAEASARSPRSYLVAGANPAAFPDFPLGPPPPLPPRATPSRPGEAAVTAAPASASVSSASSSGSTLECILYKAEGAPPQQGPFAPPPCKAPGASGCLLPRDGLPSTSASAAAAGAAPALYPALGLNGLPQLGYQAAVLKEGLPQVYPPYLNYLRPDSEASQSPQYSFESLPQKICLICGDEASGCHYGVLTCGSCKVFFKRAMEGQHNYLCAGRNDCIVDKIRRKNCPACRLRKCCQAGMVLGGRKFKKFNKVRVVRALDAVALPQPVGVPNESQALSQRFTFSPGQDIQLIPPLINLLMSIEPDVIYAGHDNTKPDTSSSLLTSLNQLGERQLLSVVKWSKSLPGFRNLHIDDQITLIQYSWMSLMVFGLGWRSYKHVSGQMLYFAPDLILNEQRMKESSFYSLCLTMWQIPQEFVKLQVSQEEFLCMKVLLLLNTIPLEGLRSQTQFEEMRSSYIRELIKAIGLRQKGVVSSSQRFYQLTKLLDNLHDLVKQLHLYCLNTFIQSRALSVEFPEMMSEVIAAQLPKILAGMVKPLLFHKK
Experiment [5] addresses Androgen Receptor/SRC-1 Co-activator, AR (gene 367) (UniProt P10275). The experiment can be described thus: OT_AR_ARSRC1_0960: Odyssey Thera (OT) 16-hour HEK293T Protein-Complementation Assay for Androgen Receptor/SRC-1 Co-activator (AID 2283353).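 Further: actives raise the signal above DMSO so potency reflects increased AR and SRC-1 complex.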 Put shortly:
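Interaction of AR with SRC-1 was followed by YFP fragment complementation in HEK293T cells after 16 h of dosing. Gain of nuclear-over-cytoplasmic 488 nm fluorescence against DMSO controls defined activity.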

Experiment [6] shares this target. The experiment can be described thus: OT_AR_ARSRC1_0480: Odyssey Thera (OT) 8-hour HEK293T Protein-Complementation Assay for Androgen Receptor/SRC-1 Co-activator (AID 2283354).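 Further: hits raise the complementation signal above DMSO so AC50 marks enhancers.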 Put shortly: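 Measures AR/SRC-1 binding by Venus YFP fragment complementation in HEK293T stable lines at 8 h post-dose. Imaging quantifies the 488nm nucleus/cytoplasm ratio in ≥400 cells; DMSO defines baseline.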

In experiment [7] the target is Estrogen receptor (Homo sapiens) + Estrogen receptor beta (Homo sapiens) (UniProt P03372+Q92731). The experiment can be described thus: OT_ER_ERaERb_1440: Odyssey Thera (OT) 24-hour HEK293T Protein-Complementation Assay for Estrogen Receptor-alpha/-beta Homodimer (AID 2283356).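 Further: heteromer of ER alpha and ER beta binding domains; hits raise reporter fluorescence and both agonists and antagonists give an increase.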 Put shortly:
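HEK293T cells stably expressing a PCA pair of ERα LBD (aa 310-547) and ERβ LBD (aa 263-489) were dosed for 24 h. Fluorescence intensity increase versus DMSO vehicle was fitted as gain-of-signal.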

Experiment [8] has as its target Retinoic acid receptor alpha (Homo sapiens) (UniProt P10276). Description: NVS_NR_hRARa_Agonist: NovaScreen (NVS) Nuclear Receptor Binding Assay for human Retinoic Acid Alpha Receptor Agonism (RAR) (AID 2283361). In a few lines:
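Readout is time-resolved fluorescence resonance energy transfer after a 2 h exposure of cell-free extracted receptor protein. Initial testing used 25 uM in duplicate, with concentration-response follow-up for active chemicals.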

Estrogen receptor (Homo sapiens) + Estrogen receptor beta (Homo sapiens), sequence (P03372 whole entry, looked up, the tested form may be a part): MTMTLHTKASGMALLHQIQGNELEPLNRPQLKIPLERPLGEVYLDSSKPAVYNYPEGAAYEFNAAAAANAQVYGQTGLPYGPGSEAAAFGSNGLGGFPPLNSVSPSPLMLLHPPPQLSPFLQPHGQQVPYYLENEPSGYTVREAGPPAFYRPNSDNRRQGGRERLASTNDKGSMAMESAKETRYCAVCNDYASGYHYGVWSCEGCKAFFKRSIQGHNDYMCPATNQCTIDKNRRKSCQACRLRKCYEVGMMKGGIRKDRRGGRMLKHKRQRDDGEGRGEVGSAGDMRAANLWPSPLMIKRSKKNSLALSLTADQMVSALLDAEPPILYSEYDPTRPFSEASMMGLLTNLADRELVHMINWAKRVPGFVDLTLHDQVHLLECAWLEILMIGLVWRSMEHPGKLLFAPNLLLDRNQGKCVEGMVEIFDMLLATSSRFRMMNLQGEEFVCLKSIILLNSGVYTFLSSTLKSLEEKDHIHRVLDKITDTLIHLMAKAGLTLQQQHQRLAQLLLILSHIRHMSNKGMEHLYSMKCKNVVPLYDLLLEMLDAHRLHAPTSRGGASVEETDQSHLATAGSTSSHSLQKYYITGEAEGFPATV
Estrogen receptor (Homo sapiens) + Estrogen receptor beta (Homo sapiens), sequence (Q92731 whole entry, looked up, the tested form may be a part): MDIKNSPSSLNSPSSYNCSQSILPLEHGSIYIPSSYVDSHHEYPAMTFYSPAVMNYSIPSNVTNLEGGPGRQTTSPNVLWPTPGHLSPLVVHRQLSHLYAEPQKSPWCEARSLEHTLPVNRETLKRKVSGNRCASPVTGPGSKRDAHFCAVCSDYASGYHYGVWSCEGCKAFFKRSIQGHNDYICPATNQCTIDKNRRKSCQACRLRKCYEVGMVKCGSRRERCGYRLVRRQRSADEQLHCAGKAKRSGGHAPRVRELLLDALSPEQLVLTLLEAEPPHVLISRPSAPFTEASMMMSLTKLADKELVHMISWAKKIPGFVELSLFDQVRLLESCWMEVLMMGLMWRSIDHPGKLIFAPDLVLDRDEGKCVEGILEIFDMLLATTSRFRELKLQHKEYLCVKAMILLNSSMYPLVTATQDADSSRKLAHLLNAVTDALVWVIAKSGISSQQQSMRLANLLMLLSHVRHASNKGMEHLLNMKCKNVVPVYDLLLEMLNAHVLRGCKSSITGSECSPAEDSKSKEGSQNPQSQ
Estrogen receptor beta (Homo sapiens), sequence (Q92731 whole entry, looked up, the tested form may be a part): as above
Androgen Receptor/SRC-1 Co-activator, AR (gene 367), sequence (P10275 whole entry, looked up, the tested form may be a part): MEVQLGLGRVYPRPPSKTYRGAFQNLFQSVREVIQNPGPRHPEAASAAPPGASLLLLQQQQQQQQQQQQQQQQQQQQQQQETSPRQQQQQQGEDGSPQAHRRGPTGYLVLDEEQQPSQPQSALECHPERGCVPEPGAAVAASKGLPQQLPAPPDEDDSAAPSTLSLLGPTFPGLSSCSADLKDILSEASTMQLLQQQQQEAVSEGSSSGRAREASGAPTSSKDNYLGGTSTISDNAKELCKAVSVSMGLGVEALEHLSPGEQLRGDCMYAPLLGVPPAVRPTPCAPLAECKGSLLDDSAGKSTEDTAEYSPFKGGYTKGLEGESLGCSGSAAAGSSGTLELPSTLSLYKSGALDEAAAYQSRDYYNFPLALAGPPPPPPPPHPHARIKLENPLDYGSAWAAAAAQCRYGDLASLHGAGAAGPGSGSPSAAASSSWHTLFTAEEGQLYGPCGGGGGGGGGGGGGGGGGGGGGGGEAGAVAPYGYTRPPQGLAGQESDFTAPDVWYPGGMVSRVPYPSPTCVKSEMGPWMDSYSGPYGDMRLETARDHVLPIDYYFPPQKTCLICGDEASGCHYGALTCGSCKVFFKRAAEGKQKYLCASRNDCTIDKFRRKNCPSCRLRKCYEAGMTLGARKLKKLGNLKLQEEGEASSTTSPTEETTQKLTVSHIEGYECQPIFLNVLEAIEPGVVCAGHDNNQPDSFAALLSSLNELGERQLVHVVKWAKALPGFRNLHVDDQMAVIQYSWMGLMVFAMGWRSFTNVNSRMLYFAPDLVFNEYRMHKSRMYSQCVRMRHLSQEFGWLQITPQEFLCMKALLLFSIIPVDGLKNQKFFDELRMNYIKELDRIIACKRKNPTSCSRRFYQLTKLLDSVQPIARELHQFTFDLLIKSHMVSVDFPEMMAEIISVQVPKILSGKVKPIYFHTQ
human Peroxisome Proliferator-activated Receptor alpha (PPARa), PPARA (gene 5465), sequence (Q07869 whole entry, looked up): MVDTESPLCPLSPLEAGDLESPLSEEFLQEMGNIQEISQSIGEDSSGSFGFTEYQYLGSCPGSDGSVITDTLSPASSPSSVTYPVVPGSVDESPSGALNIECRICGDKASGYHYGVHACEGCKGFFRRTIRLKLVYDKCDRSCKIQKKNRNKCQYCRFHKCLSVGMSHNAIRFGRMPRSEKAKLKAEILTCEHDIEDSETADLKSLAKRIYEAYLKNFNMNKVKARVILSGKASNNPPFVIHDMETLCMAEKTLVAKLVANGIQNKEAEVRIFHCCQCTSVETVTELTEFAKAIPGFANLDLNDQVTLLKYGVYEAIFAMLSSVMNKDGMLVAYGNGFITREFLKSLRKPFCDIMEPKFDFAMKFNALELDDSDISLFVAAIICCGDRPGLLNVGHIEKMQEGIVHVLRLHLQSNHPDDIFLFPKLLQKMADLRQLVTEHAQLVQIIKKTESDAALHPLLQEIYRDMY
Retinoic acid receptor alpha (Homo sapiens), sequence (P10276 whole entry, looked up): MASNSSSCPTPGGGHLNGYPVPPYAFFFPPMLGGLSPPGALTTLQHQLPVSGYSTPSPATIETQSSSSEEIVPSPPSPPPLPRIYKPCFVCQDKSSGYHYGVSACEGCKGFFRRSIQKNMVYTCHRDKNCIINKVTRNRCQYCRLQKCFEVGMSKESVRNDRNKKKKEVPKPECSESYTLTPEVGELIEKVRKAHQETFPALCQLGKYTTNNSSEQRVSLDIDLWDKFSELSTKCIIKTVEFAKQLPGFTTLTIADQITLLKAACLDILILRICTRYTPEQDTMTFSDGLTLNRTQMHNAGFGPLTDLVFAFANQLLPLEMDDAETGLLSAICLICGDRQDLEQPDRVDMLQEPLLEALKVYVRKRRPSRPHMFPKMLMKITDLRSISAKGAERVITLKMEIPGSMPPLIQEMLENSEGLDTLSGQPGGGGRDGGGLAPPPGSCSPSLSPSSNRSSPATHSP

In the case of `O=C(O)Cc1cc(I)c(Oc2ccc(O)c(I)c2)c(I)c1`, the outcome in experiment [1], in experiment [2] and in experiment [3] was inactive. The AC50 in experiment [4] is 46.3 µM (active); with PGR (gene 5241) it was 6.44 µM (active).
Consider `O=CCCCC=O`, for which the call in experiment [1] and in [4] was inactive.
For the compound `CN(C[C@@H](CC[N+]12CCC(C3CCCCC3)(CC1)CC2)c1ccc(Cl)c(Cl)c1)C(=O)c1cc(C(F)(F)F)cc(C(F)(F)F)c1`, the AC50 was 21.3 µM (active) in experiment [5] and 20.9 µM (active) in experiment [6]. Besides, the call in the experiment with PGR (gene 5241) was inactive.
`CCCCCCCCCC(=O)O`: the call in experiment [5], in experiment [6] and in experiment [4] was inactive.
As for `O=c1ccc2ccccc2o1`, the result in [7] and in experiment [2] was inactive.
For the compound `CC[C@H](NC(=O)c1cc(F)ccc1NS(=O)(=O)c1cccc2cccnc12)c1ccccc1`, the result in [7] and in [2] was inactive.
For the compound `O=c1c(-c2ccc(O)cc2)coc2cc(O)cc(O)c12`, the outcome in experiment [5], in experiment [6] and in experiment [8] was inactive.
As for `COc1cc(C(=O)NC2CCN(C)CC2)ccc1Nc1ncc2c(n1)N(C1CCCC1)CC(F)(F)C(=O)N2C`, the AC50 in experiment [5] was 25.9 µM (active); in [6] it was 52.5 µM (active); in experiment [7] it was 11 µM (active). Besides, the result in [2] was inactive.
For the compound `Cc1c2ccccc2c(C)c2c1ccc1ccccc12`, the AC50 in experiment [5] was 13.7 µM (active); in [6], 11.6 µM (active); with PGR (gene 5241), 15.6 µM (active). Also, the outcome in [2] and in experiment [4] was inactive.
For the compound `CCCCCc1ccc(N)cc1`, in experiment [7], the AC50 was 18.9 µM (active) and 27.8 µM (active) and 42.5 µM (active); the result was inactive. For the same compound, in experiment [2], the AC50 is 65.3 µM (active) and 55.7 µM (active) and 56.6 µM (active); the compound was called inactive.
For the compound `O=C(O)c1ccccc1-n1cc(C(=O)O)c(=O)c2cc(Nc3c(F)cc(F)cc3Cl)c(Cl)cc21`, the result in experiment [1] and in [7] was inactive.
As for `C[C@]12CC[C@@H]3c4ccc(O)cc4CC[C@H]3[C@@H]1CC[C@H]2O`, in experiment [1], the AC50 is 0.135 µM (active). For the same compound, the call in [4] was inactive.
With `C[C@]12CC[C@@H]3c4ccc(O)cc4CC[C@H]3[C@@H]1CCC2=O`, the call in experiment [1] and in [4] was inactive. In addition, the AC50 with PGR (gene 5241) was 0.159 µM (active).
Regarding `CCN(Cc1cccc(S(=O)(=O)O)c1)c1ccc(C(=C2C=CC(=[N+](CC)Cc3cccc(S(=O)(=O)O)c3)C=C2)c2ccccc2S(=O)(=O)[O-])cc1`, the result in [7] and in experiment [2] was inactive.
In the case of `CCN(Cc1cccnc1)C(=O)c1cccc(Cl)c1[C@]1(C)C(=O)N(Cc2ccc(OC)cc2OC)c2ccc(Cl)cc21`, the AC50 in experiment [5] was 2.59 µM (active); in the experiment with PGR (gene 5241), 9.73 µM (active). In addition, the call in experiment [6], in experiment [7] and in experiment [2] was inactive.
`c1ccc(C[n+]2cccc3ccccc32)cc1`: the outcome in experiment [7] and in experiment [2] was inactive.
On to `Cc1cc2c(cc1C(F)(F)F)N(C(=O)Nc1ccc(Oc3cccnc3C)nc1)CC2`, for which the result in experiment [7] and in [2] was inactive.
`O=C(Nc1ccc(Cl)cc1)Nc1ccc(Cl)c(Cl)c1`: in [5], the AC50 was 4.86 µM (active). Further, the call in [6], in [7] and in experiment [2] was inactive.
With `Cc1cc(F)ccc1-c1cc(N2CC[C@@H](O)[C@H]2CO)ncc1N(C)C(=O)C(C)(C)c1cc(C(F)(F)F)cc(C(F)(F)F)c1`, the figures for the concentration at half-maximal activity (AC50) (in experiment [5]; in [6]; with PGR (gene 5241)) were 15.2 µM (active), 23.6 µM (active) and 0.401 µM (active), respectively. In addition, the result in experiment [7] and in [2] was inactive.
For `O=C=NCCCCCCN=C=O`, the result in experiment [7] was inactive.
Take `O=C(O)c1ccccc1C(=O)OCc1ccccc1`: the compound was called inactive in [5], in experiment [6] and in experiment [4].
Turning to `O=C(O)Cn1c(=O)n(Cc2ccc(Br)cc2F)c(=O)c2ccc(Cl)cc21`, the outcome in [5], in experiment [7] and in [2] was inactive.
`Oc1ccc2ccccc2c1`: the call in experiment [5] and in [6] was inactive. Also, the AC50 in experiment [2] is 37.7 µM (active).
Turning to `NCc1cccc(C2CCN(C(=O)c3ccc(C#Cc4ccccc4F)o3)CC2)c1`, the values for the AC50 in [5], in experiment [6] and in experiment [4] were 14.6 µM (active), 13.3 µM (active) and 40.8 µM (active), respectively. Also, the outcome (in [2]; with PGR (gene 5241)) was inactive.
Consider `CC(C)(C)c1csc(-c2cc3cc(OCc4ccccc4CC(=O)O)ccc3o2)n1`, for which the outcome in [7] and in experiment [2] was inactive.
For `Cc1occc1C(=O)Nc1ccc(C(=O)N2CCC(F)(F)/C(=C\C(=O)N3CCC(N4CCCCC4)CC3)c3ccccc32)cc1`, the AC50 in [5] was 32.3 µM (active); in [7], 33.5 µM (active). Moreover, the result in experiment [6] and in experiment [2] was inactive.
Turning to `CCCCOC(=O)c1ccc(O)cc1`, the compound was classed as inactive (in experiment [5]; in experiment [6]; in experiment [4]; with PGR (gene 5241)). In addition, in experiment [2], the AC50 was 4.69 µM (active) and 5.25 µM (active) and 5.52 µM (active).
For `NC(=O)c1nc(-c2cccc(-c3cc(F)ccc3OCC(F)(F)C(F)(F)F)c2)n[nH]1`, the AC50 in experiment [5] and in experiment [6] was 50 µM (active) throughout. Further, the outcome in experiment [7] was inactive.
As for `Cc1ccc2oc(CN(Cc3ccccc3)C(=O)Nc3c(F)cc(F)cc3F)c(-c3ccc(Cl)cc3)c2c1`, the outcome in [7] and in [2] was inactive.
As to `CN(C)c1ccc(C(=C2C=CC(=[N+](C)C)C=C2)c2ccc(N(C)C)cc2)cc1`, the AC50 is 0.273 µM (active) in experiment [5], 3.28 µM (active) in [6] and 14.7 µM (active) in [4]. For the same compound, the outcome in [7] was inactive.

The term AC50 denotes the midpoint of the concentration-response curve, whichever way the signal moves.
